± gives the standard deviation.
The compounds below were run on Streptococcus suis P1/7 (assay: percent growth relative to DMSO control; higher = less growth inhibition). Conditions: 10 µM; incubation time 18 h.
Protocol: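 CLSI broth microdilution: 5x10^4 CFU of Streptococcus suis (strain P1/7 or HE06) incubated with 10 µM Pathogen Box compound in cation-adjusted Mueller Hinton broth, 37 °C, 5% CO2, 18 h. Growth read as OD600 and expressed as percent of the DMSO-treated control (100%); mean ± SD of three independent experiments.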

SMILES	percent growth [%]
Nc1ncc(-c2ccc(C(F)(F)F)nc2)cc1-c1ccc(C(F)(F)F)nc1	101 ± 35
COc1ccc(-c2nn(C(C)C)c3ncnc(N)c23)cc1OC	121 ± 74
Cc1ccc(-c2nc(CN(Cc3ccccn3)C(C)C)cs2)o1	19.4 ± 34
CCc1nc2ccc(C(=O)NCc3ccc4c(c3)OCO4)cn2c1N(C)Cc1cccs1	72.9 ± 11
Nc1ncnc2c1ncn2C[C@@H](O)[C@@H](O)C(=O)O	87.3 ± 15
CC1=NN(c2nc3ccccc3s2)C(=O)C1Cc1cccc2ccccc12 (stereo not given)	3.74 ± 3.5
COc1ccc(Oc2ccc([C@@H](C)N(C)c3ncc4c(N)nc(N)nc4n3)cc2)cc1	83.9 ± 75
CCc1nc2ccccc2n1CC(O)COc1cc(C)ccc1Cl (stereo not given)	103 ± 41
COc1cc(C2=NCCN2)ccc1-n1cc(-c2cccc(C3=NCCN3)c2)nn1	63.4 ± 23
N=C(N)c1ccc(-c2cc(-c3ccccc3)on2)cc1	106 ± 55
O=C(Nc1nnc(-c2ccc(Cl)s2)o1)c1ccc(Cl)s1	3.26 ± 4.9
CC1CCCCN1C(=O)NCCc1coc(-c2ccc(F)cc2)n1 (stereo not given)	120 ± 87
CO[C@H]1/C=C/O[C@@]2(C)Oc3c(C)c(O)c4c(O)c(/c(=C/NN5CCN(C)CC5)c(O)c4c3C2=O)=N\C(=O)/C(C)=C\C=C/[C@H](C)[C@H](O)[C@@H](C)[C@@H](O)[C@@H](C)[C@H](OC(C)=O)[C@@H]1C	1.07 ± 0.94
Cc1ccc2nc(C)c(-c3ccn(Cc4ccccc4)n3)n2c1	62.9 ± 23
COc1ccc2nc(C)cc(OCC(=O)Nc3ccccc3OC)c2c1	67.6 ± 16
COc1ccc(N(CCc2cccc(C)n2)C(C)=O)cc1	62.6 ± 12
Clc1ccc(Cl)c(CO[C@H]2CCCC[C@@H]2n2ccnc2)c1	20.8 ± 36
O=C(Nc1ccc(N2CCNCC2)cc1)c1ccn2ncc(-c3cccc(Cl)c3)c2n1	75.2 ± 22
CN(C)c1cc(NC(=O)Nc2ccccc2)c2ccccc2n1	87 ± 34
CC(=O)NCC1CN(c2ccc(-c3ccc(CNCc4cn[nH]n4)cc3)c(F)c2)C(=O)O1 (stereo not given)	0.637 ± 0.99

SMILES	percent growth [%]
CNc1snc(C)c1C(=O)NCCOc1ccc(OC)cc1	115 ± 71
CC(C)n1ncc2c(C(=O)NCC(c3cccs3)N3CCOCC3)cc(-c3ccccc3)nc21 (stereo not given)	106 ± 36
CN1CCCN(C(c2ccccc2)c2ccc(Cl)cc2)CC1 (stereo not given)	85.4 ± 14
COc1cccn2c(C(=O)N3CCCCC3)c(C(F)(F)F)nc12	87 ± 21
COc1cc(C2=NCCN2)cc2cc(-c3ccc(C4=NCCN4)cc3)oc12	83.2 ± 17
CC(C)c1ncc(-c2ccncc2)c([C@H]2CC[C@H](CNC(=O)c3cccnc3)CC2)n1	125 ± 64
Cc1nc(-c2ccccn2)nc(N2CCC(Cc3ccccc3)C2)c1Cl (stereo not given)	-0.158 ± 0.27
NCC(c1cccs1)S(=O)(=O)c1ccccc1 (stereo not given)	90.2 ± 41
CS(=O)(=O)Cc1nc2ccccc2oc1=O	88.2 ± 53
CCn1cnc2c(Nc3cc(F)cc(F)c3)nc(C#N)nc21	75.3 ± 24
COc1ccc(-c2nc(-c3cccc(NC(=O)Cc4ccc(F)cc4)c3)no2)cc1OC	102 ± 57
COc1cccc(-n2nnnc2S(C)(=O)=O)c1	67.1 ± 23
O=C(Nc1nnc(S)s1)c1cc(Br)ccc1Cl	79.5 ± 9.2
CCCCN(CCCC)c1c(C#N)cc(S(=O)(=O)Nc2ccccc2)cc1C#N	69.8 ± 27
COc1ccc(OC)c(NCc2ccc3nc(N)nc(N)c3c2Cl)c1	2.34 ± 1.3
CC(C(=O)N1CCCC1)N1CCN(S(=O)(=O)c2ccc(C(C)(C)C)cc2)CC1 (stereo not given)	63.4 ± 27
CC(C)(C)OC(=O)N1CCC(Cn2nc(-c3cnc4ccccc4c3)c3c(N)ncnc32)CC1	74.1 ± 6.8
CN1CCN(S(=O)(=O)c2ccc(-c3ccc4c(Nc5ncc(Cl)cn5)ccnc4c3)cc2)CC1	103 ± 47
c1ccc(-c2cc(N3CCCCC3)c3ccccc3n2)nc1	0.354 ± 0.61
COc1cncc(-c2cncc(N3CCN(c4ccncc4)CC3)n2)c1	64.3 ± 15
